Experimental findings from PubChem BioAssay (NCI) are described below.

SMILES strings stand for the structures. This is part of a sample that, as a whole, favours compounds with a hit. Of some 83,000 tested, about 20% had one in any assay.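 96-well plates, one dose, 48 hours. Percent growth reported; active if below 10.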 Unmarked numbers belong to inactive results. Calls of active or inactive are those of the source.

Test systems include SR leukemia; RPMI-8226 leukemia; OVCAR-8 ovarian; OVCAR-5 ovarian; OVCAR-4 ovarian; SK-OV-3 ovarian; IGROV1 ovarian; OVCAR-3 ovarian; HS 578T breast; NCI/ADR-RES ovarian; T-47D breast; BT-549 breast; MDA-MB-435 melanoma; SW-620 colon; MCF7 breast; HCT-116 colon; HCC-2998 colon; KM12 colon.
Holding throughout (assay): NCI-60 one-dose screen, 48 h (100 = growth as untreated, 0 = no growth, -100 = all killed)
Holding throughout (settings): 10 µM unless noted

With `CCN1CCN(C(=O)[C@]23CCC(C)(C)C[C@@H]2C2=CC[C@@H]4[C@@]5(C)C/C(=C/c6cccnc6)C(=O)C(C)(C)[C@@H]5CC[C@@]4(C)[C@]2(C)CC3)CC1`, the growth is 4.78% (active) in the experiment with SR leukemia; 5.88% (active) with RPMI-8226 leukemia; 27.1% in the experiment with OVCAR-8 ovarian; 83.8% with OVCAR-5 ovarian; 7.28% (active) in the experiment on OVCAR-4 ovarian; 56% with SK-OV-3 ovarian. Further, the growth in the experiment on IGROV1 ovarian is 51.6%; with OVCAR-3 ovarian, 28.6%; in the experiment on HS 578T breast, 54.6%; in the experiment with NCI/ADR-RES ovarian, 8.32% (active); in the experiment with T-47D breast, 20.1%; in the experiment on BT-549 breast, 25.7%. Besides, the growth in the experiment on MDA-MB-435 melanoma is 34.9%; with SW-620 colon, 27.6%; in the experiment on MCF7 breast, 5.68% (active); with HCT-116 colon, 13.3%; with HCC-2998 colon, 18.9%; in the experiment on KM12 colon it was 33.8%.

Take `N=c1ccc2nc3c(cc(N)c4ccccc43)oc-2c1`: the growth is -41% (active) in the experiment on SR leukemia; -49.3% (active) in the experiment on RPMI-8226 leukemia; -54.1% (active) in the experiment on OVCAR-8 ovarian; -100% (active) in the experiment on OVCAR-5 ovarian; -100% (active) in the experiment on OVCAR-4 ovarian; -96.3% (active) with SK-OV-3 ovarian. Besides, the growth in the experiment with IGROV1 ovarian is -29.4% (active); with OVCAR-3 ovarian, -90.1% (active); in the experiment with HS 578T breast it was -23.3% (active); in the experiment on NCI/ADR-RES ovarian, -57.7% (active); in the experiment on T-47D breast it was -80.1% (active); in the experiment on BT-549 breast, -13.2% (active). Besides, the growth in the experiment with MDA-MB-435 melanoma is -86.1% (active); in the experiment with SW-620 colon, -79.6% (active); with MCF7 breast, -62.3% (active); in the experiment with HCT-116 colon it was -96.1% (active); in the experiment on HCC-2998 colon it was -96.8% (active); with KM12 colon, -94.9% (active).

Turning to `COC(=O)[C@]12CC[C@@H](C)[C@H](C)[C@@H]1C1=CC[C@@H]3[C@@]4(C)C[C@@H](OC(C)=O)[C@H](OC(C)=O)[C@@](C)(COC(C)=O)[C@@H]4[C@H](O)C[C@@]3(C)[C@]1(C)CC2`, the growth in the experiment on SR leukemia is 2.75% (active); in the experiment with RPMI-8226 leukemia, 5.96% (active); in the experiment on OVCAR-8 ovarian, 16.9%; in the experiment on OVCAR-5 ovarian it was 34.6%; in the experiment on OVCAR-4 ovarian, 19.3%; in the experiment with SK-OV-3 ovarian it was 2.45% (active). In addition, the growth in the experiment with IGROV1 ovarian was 36.7%; with OVCAR-3 ovarian, 15%; in the experiment on HS 578T breast, 35.9%; in the experiment on NCI/ADR-RES ovarian, 10.5%; with T-47D breast, -13.6% (active); in the experiment with BT-549 breast, 0.787% (active). Besides, the growth in the experiment with MDA-MB-435 melanoma was 17.4%; in the experiment on SW-620 colon, 20.7%; in the experiment with MCF7 breast, 5.21% (active); with HCT-116 colon, 9.38% (active); with HCC-2998 colon, 5.84% (active); in the experiment on KM12 colon, 8.42% (active).

Turning to `CC1=NN(c2ccc(S(=O)(=O)O)cc2Cl)C(=O)C1`, the growth in the experiment on SR leukemia was 113%; in the experiment with RPMI-8226 leukemia, 104%; in the experiment with OVCAR-8 ovarian, 99.9%; in the experiment with OVCAR-5 ovarian, 94.3%; in the experiment on OVCAR-4 ovarian it was 102%; in the experiment on SK-OV-3 ovarian, 105%. Besides, the growth in the experiment with IGROV1 ovarian is 105%; in the experiment on OVCAR-3 ovarian it was 158%; with HS 578T breast, 131%; in the experiment on NCI/ADR-RES ovarian, 98.9%; in the experiment on T-47D breast, 97.8%; in the experiment with BT-549 breast, 116%. Moreover, the growth in the experiment on MDA-MB-435 melanoma was 107%; in the experiment on SW-620 colon, 107%; in the experiment with MCF7 breast it was 94.4%; in the experiment with HCT-116 colon, 93%; in the experiment with HCC-2998 colon it was 83.1%; with KM12 colon it was 137%.

Turning to `N#CC1c2ccccc2-c2ccccc2N1C(=O)c1ccccc1` (centres undefined), the growth in the experiment with SR leukemia was 65.2%; in the experiment on RPMI-8226 leukemia, 26.4%; with OVCAR-8 ovarian, 22.3%; with OVCAR-5 ovarian, 41.8%; with OVCAR-4 ovarian, 38.1%; in the experiment with SK-OV-3 ovarian, 54.3%. Moreover, the growth with IGROV1 ovarian is 24.2%; with OVCAR-3 ovarian it was -8.36% (active); in the experiment on HS 578T breast, 7.52% (active); with NCI/ADR-RES ovarian, -47.4% (active); in the experiment on T-47D breast, 73.7%; with BT-549 breast, 21.5%. The growth in the experiment with MDA-MB-435 melanoma was -13.6% (active); in the experiment with SW-620 colon, 27.3%; in the experiment with MCF7 breast, 22.3%; in the experiment with HCT-116 colon, 6.83% (active); in the experiment on HCC-2998 colon it was -46.1% (active); in the experiment with KM12 colon, 5.94% (active).

With `CSc1ccc(N(C)c2nc(C)nc3c2CCC3)cc1`, the growth in the experiment on SR leukemia was 1.95% (active); with RPMI-8226 leukemia, 23.5%; with OVCAR-8 ovarian, 12%; in the experiment with OVCAR-5 ovarian it was 33.2%; in the experiment on OVCAR-4 ovarian, 38.2%; with SK-OV-3 ovarian, 19.5%. The growth in the experiment with IGROV1 ovarian is 31.3%; with OVCAR-3 ovarian it was 5.43% (active); with HS 578T breast it was 29.8%; in the experiment on NCI/ADR-RES ovarian, 8.05% (active); in the experiment with T-47D breast it was 64.5%; in the experiment with BT-549 breast, 23.6%. For the same compound, the growth in the experiment with MDA-MB-435 melanoma was -12.8% (active); in the experiment on SW-620 colon it was 28.1%; in the experiment on MCF7 breast, 16%; in the experiment with HCT-116 colon, 0.112% (active); with HCC-2998 colon, 8.45% (active); with KM12 colon it was 8.57% (active).

Consider `COc1ccc(/C=C/C(=O)NCC(C)O)cc1` (centres undefined), for which the growth was 105% in the experiment with SR leukemia; 105% with RPMI-8226 leukemia; 97.9% in the experiment on OVCAR-8 ovarian; 89.2% in the experiment on OVCAR-5 ovarian; 104% in the experiment with OVCAR-4 ovarian; 87.8% in the experiment with SK-OV-3 ovarian. Moreover, the growth is 93.2% in the experiment on IGROV1 ovarian; 103% in the experiment with OVCAR-3 ovarian; 94.4% with HS 578T breast; 106% with NCI/ADR-RES ovarian; 97.2% in the experiment with T-47D breast; 97.6% in the experiment with BT-549 breast. Also, the growth in the experiment with MDA-MB-435 melanoma is 104%; with SW-620 colon, 101%; with MCF7 breast, 94.9%; in the experiment on HCT-116 colon, 91.3%; in the experiment with HCC-2998 colon, 100%; with KM12 colon, 99.9%.

`Cn1cc(-c2csc(-c3cn(CCCN4CCCCC4)c4ccc(Br)cc34)n2)c2cccnc21`: the growth in the experiment on SR leukemia was -48.9% (active); in the experiment with RPMI-8226 leukemia, -35.3% (active); with OVCAR-8 ovarian, -16.4% (active); in the experiment on OVCAR-5 ovarian, 30.8%; in the experiment with OVCAR-4 ovarian it was 32.3%; with SK-OV-3 ovarian it was 75.2%. The growth is -20.1% (active) with IGROV1 ovarian; -75.6% (active) in the experiment with OVCAR-3 ovarian; 60.8% with HS 578T breast; 19.9% with NCI/ADR-RES ovarian; 21.8% in the experiment on T-47D breast; 70.9% in the experiment with BT-549 breast. For the same compound, the growth in the experiment on MDA-MB-435 melanoma was -69.5% (active); in the experiment on SW-620 colon it was -74.3% (active); with MCF7 breast it was -64.6% (active); with HCT-116 colon, -89.5% (active); in the experiment with HCC-2998 colon it was 85.5%; with KM12 colon it was 9.18% (active).
